Experimental data: PubChem BioAssay (Tox21)
Results filed as inconclusive are left out. Entries that show only a call come without a potency. Active and inactive are the calls of the source. Unless noted, calls follow the shape of the dose curve; as a rule, active = well fitted curve in the direction sought with a large enough effect in the repeat runs; inconclusive = weak or mixed curves; inactive = no such curve, though single readings can be large; an effect the other way counts as inactive or inconclusive.

Assays:
[1] = qHTS assay to identify small molecule agonists of the peroxisome proliferator-activated receptor delta (PPARd) signaling pathway - cell viability counter screen (AID 743211); also: nearly all actives have a fitted effect of over 55% in size; also: potency is read from the fitted curve at half-maximal effect
Procedure, shortened: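 Read-out: CellTiter-Glo luminescence, 30 min RT, measured in the same wells as the beta-lactamase reporter. Cells: GeneBLAzer PPAR delta UAS-bla HEK293H, 3000 cells/well, compound exposure 17 h at 37C.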

[2] = molecular target: Peroxisome proliferator-activated receptor delta (Homo sapiens) (UniProt Q03181); assay: qHTS assay to identify small molecule agonists of the peroxisome proliferator-activated receptor delta (PPARd) signaling pathway (AID 743212; calls by dose curve)
Procedure, shortened: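 Quantitative high-throughput agonist screen in a HEK293H beta-lactamase reporter line under UAS control. Compounds in DMSO, at 37 C. Fluorescence read after 2 h with FRET substrate at room temperature.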

[3] = molecular target: Peroxisome proliferator-activated receptor delta (Homo sapiens) (UniProt Q03181); assay: qHTS assay to identify small molecule antagonists of the peroxisome proliferator-activated receptor delta (PPARd) signaling pathway (AID 743215; active = well fitted inhibition curve with a large enough effect in the signal ratio in the repeat runs, not every such curve was filed as active; the % refers to the signal ratio;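 also: cells stimulated with agonist L165041 at 300 nM final during compound exposure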; also: potency is read from the fitted curve at half-maximal effect)
Procedure, shortened: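 Antagonist-mode beta-lactamase reporter screen: HEK293H cells with UAS-bla under PPARd control, stimulated by 300 nM L165041 (final) alongside test compound for 17 h at 37 C, then FRET fluorescence after 2 h substrate incubation.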

[4] = molecular target: Bile acid receptor (Homo sapiens) (UniProt Q96RI1); assay: qHTS assay to identify small molecule antagonists of the farnesoid-X-receptor (FXR) signaling pathway (AID 743217; active = well fitted inhibition curve with a large enough effect in the signal ratio in the repeat runs, not every such curve was filed as active; the % refers to the signal ratio)
Procedure, shortened: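 Beta-lactamase reporter under UAS control in HEK 293T cells; compound exposure 16 h at 37 °C in the presence of chenodeoxycholic acid (50 uM final); signal from B/G FRET substrate after 2 h at room temperature.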

[5] = molecular target: Bile acid receptor (Homo sapiens) (UniProt Q96RI1); assay: qHTS assay to identify small molecule agonists of the farnesoid-X-receptor (FXR) signaling pathway (AID 743220; active = well fitted activation curve with a large enough effect in the signal ratio in the repeat runs, not every such curve was filed as active; the % refers to the signal ratio)
Procedure, shortened: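 Beta-lactamase reporter under UAS control in GeneBLAzer FXR HEK 293T cells (5000/well) measured with LiveBLAzer FRET substrate after 2 h at room temperature. Compound exposure lasted 16 h at 37C.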

[6] = qHTS assay to identify small molecule antagonists of the farnesoid-X-receptor (FXR) signaling pathway - cell viability counter screen (AID 743221; active = well fitted cell-killing curve with a large enough effect in the repeat runs, not every such curve was filed as active; also: nearly all actives have a fitted effect of over 50% in size; also: potency is read from the fitted curve at half-maximal effect)
Procedure, shortened: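 HEK 293T FXR-bla cells, 5 h pre-incubation; compound + CDCA 50 uM final, 16 h, 37 C; beta-lactamase FRET read first, then CellTiter-Glo luminescence, 30 min RT.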

[7] = molecular target: Vitamin D3 receptor (Homo sapiens) (UniProt P11473); assay: qHTS assay to identify small molecule agonists of the vitamin D receptor (VDR) signaling pathway (AID 743222; calls by dose curve)
Procedure, shortened: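 Agonist activity measured in VDR-bla reporter cells. Exposure 16 h, 37C, 5% CO2; detection by B/G FRET substrate, 2 h RT.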

[8] = molecular target: Vitamin D3 receptor (Homo sapiens) (UniProt P11473); assay: qHTS assay to identify small molecule antagonists of the vitamin D receptor (VDR) signaling pathway (AID 743223; active = well fitted inhibition curve with a large enough effect in the signal ratio in the repeat runs, not every such curve was filed as active; the % refers to the signal ratio)
Procedure, shortened: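 Beta-lactamase reporter read-out: FRET substrate fluorescence after 2 h at room temperature, following 16 h exposure of VDR-bla cells to test compound plus 3 nM (final) 1alpha,25-dihydroxyvitamin D3 agonist at 37C.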

[9] = qHTS assay to identify small molecule antagonists of the vitamin D receptor (VDR) signaling pathway - cell viability counter screen (AID 743225); also: nearly all actives have a fitted effect of over 50% in size; also: potency is read from the fitted curve at half-maximal effect
Procedure, shortened: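 Viability counter screen run in the same wells as the beta-lactamase reporter assay: HEK 293T VDR-UAS-bla cells, 16 h compound exposure at 37C with 3 nM (final) 1-alpha,25-dihydroxyvitamin D3. CellTiter-Glo luminescence, 30 min, room temperature.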

[10] = qHTS assay to identify small molecule agonists of the endoplasmic reticulum stress response signaling pathway (AID 1159516; active = well fitted activation curve with a large enough effect in the signal ratio in the repeat runs, not every such curve was filed as active; the % refers to the signal ratio)
Procedure, shortened: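 ER stress element reporter (bla) in HeLa. 1,500 cells/well, overnight attachment; 5 hr compound; 2 hr RT substrate; dual-emission fluorescence.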

[11] = qHTS assay to identify small molecule agonists of the endoplasmic reticulum stress response signaling pathway - cell viability counter screen (AID 1159517; calls by dose curve; also: nearly all actives have a fitted effect of over 50% in size; also: potency is read from the fitted curve at half-maximal effect)
Procedure, shortened: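 Counter-screen wells were identical to the reporter wells. Cells were plated at 1,500 per well and dosed for 5 hr, then read for luminescence 30 min after CellTiter-Glo addition.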

[12] = qHTS assay to identify small molecule antagonists of the retinoid-related orphan receptor gamma (ROR-gamma) signaling pathway - cell viability counter screen (AID 1159520); also: nearly all actives have a fitted effect of over 50% in size; also: potency is read from the fitted curve at half-maximal effect
Procedure, shortened: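 Tet-on ROR gamma CHO cells were given compounds for 2 hr, then doxycycline hyclate at 1 uM final, and incubated 16 hr at 37 C. Viability was measured as ATP content by CellTiter-Glo luminescence.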

[13] = molecular target: Nuclear receptor ROR-gamma (Homo sapiens) (UniProt P51449); assay: qHTS assay to identify small molecule antagonists of the retinoid-related orphan receptor gamma (ROR-gamma) signaling pathway (AID 1159521; also: nearly all actives have a fitted effect of over 50% in size; also: potency is read from the fitted curve at half-maximal effect)
Procedure, shortened: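 Luminescence readout (ONE-Glo, 30 min RT) after 16 h doxycycline induction; loss of signal scored as antagonism. CHO cells with TET-inducible RORγ and RORE-LUC reporter; compounds added 2 h before 1 uM final doxycycline.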

[14] = qHTS assay to identify small molecule agonists of the AP-1 signaling pathway - cell viability counter screen (AID 1159525; calls by dose curve; also: nearly all actives have a fitted effect of over 55% in size)
Procedure, shortened: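 AP-1-bla ME-180 cells in Opti-MEM with 0.5% dialyzed FBS, compound exposure 5 h at 37 C in 15-point titration. Viability read in the same wells as ATP content by CellTiter-Glo luminescence, normalised to tetra-n-octylammonium bromide and DMSO controls.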

[15] = qHTS assay to identify small molecule agonists of the AP-1 signaling pathway (AID 1159526; calls by dose curve)
[16] = molecular target: Retinoic acid receptor RXR-alpha (Homo sapiens) (UniProt P19793); assay: qHTS assay to identify small molecule agonists of the RXR signaling pathway (AID 1159527; calls by dose curve; also: nearly all actives have a fitted effect of over 35% in size)
Procedure, shortened: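 Agonist mode; 9-cis retinoic acid positive control. HEK 293T UAS-bla reporter cells, 2% charcoal-stripped FBS, 16 hr compound exposure at 37 C/5% CO2. LiveBLAzer B/G FRET substrate 2 hr RT; ex 405, em 460/530 nm.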

[17] = qHTS assay to identify small molecule antagonists of the peroxisome proliferator-activated receptor delta (PPARd) signaling pathway - cell viability counter screen (AID 743213); also: nearly all actives have a fitted effect of over 50% in size; also: potency is read from the fitted curve at half-maximal effect
Procedure, shortened: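 Cytotoxicity counter screen: CellTiter-Glo luminescence read 30 min after addition, in the same wells as the reporter assay. There, PPARd UAS-bla HEK293H cells (3000/well) were treated 17 h at 37 C with compound and 300 nM L165041.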

[18] = qHTS assay to identify small molecule agonists of the farnesoid-X-receptor (FXR) signaling pathway - cell viability counter screen (AID 743218); also: nearly all actives have a fitted effect of over 45% in size; also: potency is read from the fitted curve at half-maximal effect
Procedure, shortened: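 In GeneBLAzer FXR-UAS-bla HEK 293T cells, compounds act for 16 h at 37 C. Cell viability is then scored in the reporter wells by CellTiter-Glo, 30 min at RT, luminescence.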

[19] = qHTS assay to identify small molecule agonists of the vitamin D receptor (VDR) signaling pathway - cell viability counter screen (AID 743224); also: nearly all actives have a fitted effect of over 50% in size; also: potency is read from the fitted curve at half-maximal effect
Procedure, shortened: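 VDR-bla cell line, quantitative HTS format; 16 h compound incubation (37C, 5% CO2); ATP-based CellTiter-Glo luminescence measured in the reporter assay wells.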

Chain of Retinoic acid receptor RXR-alpha (Homo sapiens) (P19793 whole entry, looked up): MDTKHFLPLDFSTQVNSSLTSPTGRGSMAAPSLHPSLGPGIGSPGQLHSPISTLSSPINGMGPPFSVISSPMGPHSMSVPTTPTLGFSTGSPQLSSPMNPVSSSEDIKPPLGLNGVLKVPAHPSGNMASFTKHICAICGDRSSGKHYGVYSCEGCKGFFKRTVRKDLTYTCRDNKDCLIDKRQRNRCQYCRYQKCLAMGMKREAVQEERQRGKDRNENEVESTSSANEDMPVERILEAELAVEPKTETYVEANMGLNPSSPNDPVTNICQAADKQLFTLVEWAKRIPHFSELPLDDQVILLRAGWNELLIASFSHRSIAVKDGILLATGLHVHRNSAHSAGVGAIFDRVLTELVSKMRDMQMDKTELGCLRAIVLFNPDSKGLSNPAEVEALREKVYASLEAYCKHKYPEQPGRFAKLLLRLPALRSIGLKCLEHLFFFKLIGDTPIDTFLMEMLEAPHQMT
Chain of Bile acid receptor (Homo sapiens) (Q96RI1 whole entry, looked up): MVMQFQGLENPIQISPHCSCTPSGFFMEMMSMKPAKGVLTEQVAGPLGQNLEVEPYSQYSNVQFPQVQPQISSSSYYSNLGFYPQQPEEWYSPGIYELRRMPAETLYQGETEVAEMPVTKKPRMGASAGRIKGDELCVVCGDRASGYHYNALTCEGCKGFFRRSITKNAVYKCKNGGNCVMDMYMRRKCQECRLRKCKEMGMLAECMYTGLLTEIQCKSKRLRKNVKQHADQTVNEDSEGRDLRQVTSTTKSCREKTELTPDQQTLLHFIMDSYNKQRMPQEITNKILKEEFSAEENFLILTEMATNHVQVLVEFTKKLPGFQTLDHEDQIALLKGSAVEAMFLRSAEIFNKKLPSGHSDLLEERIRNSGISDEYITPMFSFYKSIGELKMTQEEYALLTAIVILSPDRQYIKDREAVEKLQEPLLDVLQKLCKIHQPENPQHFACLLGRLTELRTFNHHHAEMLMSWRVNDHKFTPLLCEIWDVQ
Chain of Vitamin D3 receptor (Homo sapiens) (P11473 whole entry, looked up): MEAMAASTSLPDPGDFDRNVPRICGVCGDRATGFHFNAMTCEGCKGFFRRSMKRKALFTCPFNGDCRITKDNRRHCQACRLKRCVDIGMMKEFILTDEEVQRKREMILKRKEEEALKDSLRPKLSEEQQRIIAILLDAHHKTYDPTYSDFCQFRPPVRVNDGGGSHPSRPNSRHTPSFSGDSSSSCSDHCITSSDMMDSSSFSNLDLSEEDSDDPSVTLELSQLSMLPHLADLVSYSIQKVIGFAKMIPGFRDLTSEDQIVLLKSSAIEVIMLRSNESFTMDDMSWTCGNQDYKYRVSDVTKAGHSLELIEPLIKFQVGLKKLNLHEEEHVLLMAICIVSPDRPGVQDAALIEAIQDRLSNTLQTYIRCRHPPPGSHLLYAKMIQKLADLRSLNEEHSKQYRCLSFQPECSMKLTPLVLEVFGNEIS
Chain of Peroxisome proliferator-activated receptor delta (Homo sapiens) (Q03181 whole entry, looked up): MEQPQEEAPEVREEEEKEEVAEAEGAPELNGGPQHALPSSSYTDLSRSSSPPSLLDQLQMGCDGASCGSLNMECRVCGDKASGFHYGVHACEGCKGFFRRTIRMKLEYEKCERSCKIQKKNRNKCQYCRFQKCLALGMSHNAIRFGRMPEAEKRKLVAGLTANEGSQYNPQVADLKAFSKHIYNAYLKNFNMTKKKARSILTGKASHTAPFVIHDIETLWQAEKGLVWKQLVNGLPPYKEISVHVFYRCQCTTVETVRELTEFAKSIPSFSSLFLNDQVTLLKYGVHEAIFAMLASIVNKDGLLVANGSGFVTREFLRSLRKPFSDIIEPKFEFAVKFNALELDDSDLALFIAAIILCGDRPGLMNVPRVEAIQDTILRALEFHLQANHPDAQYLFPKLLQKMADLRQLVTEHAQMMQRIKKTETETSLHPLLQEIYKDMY

Compound | Potency [1] | Potency [2] | Potency [3] | Potency [4] | Potency [5] | Potency [6] | Potency [7] | Potency [8] | Potency [9] | outcome [10] | Potency [11] | Potency [12] | Potency [13] | Potency [14] | Potency [15] | Potency [16] | Potency [17] | Potency [18] | Potency [19]
O=C(c1ccc(O)cc1O)c1ccc(O)cc1O | inactive | inactive | inactive | inactive | inactive | inactive | inactive | inactive | inactive | inactive | inactive | inactive | inactive | inactive | inactive | inactive |  |  | 
O=C1c2ccccc2Cc2ccccc21 | inactive | inactive | inactive |  |  | inactive | inactive | inactive | inactive | inactive | inactive | inactive | inactive | inactive | inactive | inactive | inactive | inactive | inactive
CCCC1O[C@@H]2C[C@H]3[C@@H]4CCC5=CC(=O)C=C[C@]5(C)[C@H]4[C@@H](O)C[C@]3(C)[C@]2(C(=O)CO)O1 (stereo partly drawn) | inactive | inactive | inactive | inactive | inactive | inactive | inactive | inactive | inactive | inactive | inactive | inactive |  | inactive |  |  | inactive | inactive | inactive
CC(C)(C)C(=O)OCOC(=O)C1N2C(=O)CC2S(=O)(=O)C1(C)C (stereo not drawn) |  | inactive | 2.11 µM (active) |  | inactive | inactive |  |  | inactive |  | inactive | inactive | inactive | inactive |  |  | inactive | inactive | inactive
CCCCCCCC(=O)[O-].CCCCCCCC(=O)[O-].[Zn+2] | inactive |  |  |  |  | inactive | inactive |  | inactive | inactive | inactive | inactive | inactive | inactive | inactive | inactive | inactive | inactive | inactive
CC(C)C(C)(C)C(C)(C)C(C)(C)S |  |  |  |  |  |  |  |  |  |  | inactive | inactive |  | inactive |  |  |  |  | 
CCCCCCCCCCCCCCCCCC[N+](C)(C)C | 13.8 µM (active) |  |  |  |  | 55.1 µM (active) |  |  | 3.9 µM (active) |  | 49.1 µM (active) | 54.6 µM (active) | 6.13 µM (active) |  |  |  | 27.6 µM (active) | 24.6 µM (active) | 24.6 µM (active)
O=CC=C(c1ccccc1)c1ccccc1 |  | inactive |  | inactive |  |  |  |  |  |  |  |  | 61.6 µM (active) | inactive |  |  |  |  | 
NNc1nc(-c2ccc([N+](=O)[O-])cc2)cs1 |  |  |  |  |  | inactive |  | inactive |  |  | inactive | 30.6 µM (active) |  | inactive |  |  |  |  | 
CCc1cc(Cc2cc(CC)c(N)c(CC)c2)cc(CC)c1N | 54.9 µM (active) |  |  |  | inactive | inactive |  | inactive |  |  |  |  | 48.6 µM (active) |  |  |  | 54.9 µM (active) | 43.6 µM (active) | 
